# Most compounds without a hit are left out; they make up all but 5.4% or so of the library.
# PP5 primary – blocks human protein phosphatase 5 activity; purified PP5c, OMFP substrate fluorescence; inhibition, % at 6.7 µM; hit rate 0.18% among 320,000; AID 1987;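 active = inhibition above the campaign's mean inhibition across all tested compounds plus 3 SD, cut at about 9.5% in these data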;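 also: 0% = DMSO only and 100% = 100 µM cantharidin control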
# CSC inhib – cancer stem cell inhibition; cancer stem cell-like cells viability, luminescence; inhibition, % at 7.5 µM; hit rate 1.1% among 300,000; AID 2717; in the data active = inhibition above about 75%; tested in HMLE shEcad cells
# Calb FLC – C. albicans growth modulation with fluconazole | growth inhibition, % (no concentration beside the values) | hit rate 0.57% among 300,000 | C. albicans CaCi-2 (fluconazole-resistant clinical isolate) + fluconazole, Alamar Blue growth, 48 h;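 active = growth inhibition above about 58% in most replicates, limit read from the data, passing the limit was not always enough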;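 also: all wells also contain fluconazole at 8 µg/ml as a sub-toxic cotreatment; 0% = median of DMSO wells and 100% = median of geldanamycin control wells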
# PP1 inh – blocks human PP1-alpha phosphatase, a PP5 counter-screen; P62136; purified PP1alpha, OMFP fluorescence; inhibition, % at 6.7 µM; hit rate 0.9% among 320,000; AID 2235;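 active = inhibition above the mean inhibition of all tested compounds plus 3 SD, computed separately for each screening campaign, cut at about 15% in these data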
# Target sequence (P62136 whole entry, looked up): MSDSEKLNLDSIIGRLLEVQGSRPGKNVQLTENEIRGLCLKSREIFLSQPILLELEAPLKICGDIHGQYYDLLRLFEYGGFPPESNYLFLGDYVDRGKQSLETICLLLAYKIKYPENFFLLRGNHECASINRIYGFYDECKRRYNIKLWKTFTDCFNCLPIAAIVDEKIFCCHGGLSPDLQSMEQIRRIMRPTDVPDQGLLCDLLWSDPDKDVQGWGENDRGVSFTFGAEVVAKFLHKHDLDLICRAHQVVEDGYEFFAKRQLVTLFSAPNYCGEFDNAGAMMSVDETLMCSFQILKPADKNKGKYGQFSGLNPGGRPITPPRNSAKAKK
# ALR H2O2 inh – human ALR oxidase inhibition via reduced H2O2. inhibition, % (test concentration not listed). hit rate 3.8% among 290,000. purified ALR, DTT oxidation, H2O2 HRP-luminol luminescence. P55789;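 active = mean replicate inhibition above about 79%, with every replicate also reaching it, limit read from the data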
# Target sequence (P55789 whole entry, looked up): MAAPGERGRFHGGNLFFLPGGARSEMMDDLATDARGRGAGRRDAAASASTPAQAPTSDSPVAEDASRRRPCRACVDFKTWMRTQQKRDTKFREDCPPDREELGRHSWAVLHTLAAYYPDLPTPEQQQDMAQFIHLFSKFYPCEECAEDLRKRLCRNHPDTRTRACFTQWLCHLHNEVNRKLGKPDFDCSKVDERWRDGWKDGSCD
# PP1 inh confirm – confirmation of human PP1 phosphatase inhibitors | shares compounds with PP1 inh | hit rate 52% among 1,900 | inhibition, % at 6.7 µM | purified PP1alpha, OMFP substrate fluorescence;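 active = mean PP1 inhibition above a set limit taken from the earlier primary screen, cut at about 15% in these data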
# PP5 counter – PP5 phosphatase inhibition, counter-screen for PP1 inhibitors | inhibition, % at 6.7 µM | purified PP5c, OMFP fluorescence | shares compounds with PP1 inh | hit rate 4% among 1,900;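 active = mean PP5 inhibition over triplicate wells above about 9.5% taken from the earlier PP1 screen, limit read from the data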
# An asterisk follows results filed as active; ? = inconclusive; / = not tested or not shown.
SMILES,PP5 primary,CSC inhib,Calb FLC,PP1 inh,ALR H2O2 inh,PP1 inh confirm,PP5 counter
O=C1CCc2cc(S(=O)(=O)N3CCN(C(=O)c4ccco4)CC3)ccc2N1,5,5,-11,71*,-19,-2,-4
COc1cccc(-c2nn(C)c3sc(C(=O)Nc4ccc5c(c4)OCCO5)cc23)c1,1,40,5,-3,/,/,/
O=c1[nH]c(NCCO)nc2c1C1(CCCCC1)Cc1ccccc1-2,1,5,/,19*,-6,2,0
CCC/C(=N\NC(=O)c1cccc(C)c1)c1ccccc1,1,-8,5,-4,1,/,/
O=C(CNC(=O)c1ccc2c(c1)OCCO2)N/N=C/c1ccc(O)cc1O,1,15,-9,2,27,/,/
OCCCn1c(-c2ccccc2)nc(=S)c2c1CCCC2,1,/,12,-4,-3,/,/
Cc1[nH]c2ccccc2c1C(=O)CN1CCCCC1C (stereo not drawn),2,-11,0,-3,-26,/,/
Brc1ccc(CSc2ccc3nnc(-c4ccccn4)n3n2)cc1,-1,/,-8,26*,-22,20*,-5
CCSc1nc2c(cnn2-c2ccc(C)cc2)c(=O)[nH]1,-10,10,43,22*,2,6,-4
Cc1ccccc1C(=O)OCc1nnc(-c2ccc(Cl)cc2)o1,2,7,-41,1,-2,/,/
CCN(CC)C(=O)c1sc(NC(=S)N2CCN(C(=O)C3CCCO3)CC2)c(C(=O)OC)c1C (stereo not drawn),0,38,4,-1,22,/,/
COc1cc(-c2nnc(NC(=O)CCS(=O)(=O)c3ccccc3)o2)cc(OC)c1OC,2,1,-3,3,-7,/,/
COc1cccc(CC(NC(C)=O)C(=O)NC2CCN(C(=O)C3CC3)CC2)c1OC (stereo not drawn),-4,-10,-6,-1,-12,/,/
O=C(NC(=S)NC1CCSC1=O)c1cccs1 (stereo not drawn),-3,/,-6,-2,34,/,/
Cc1ccc(C(C)C)c(OCc2nn(CC(=O)c3ccc(Cl)cc3)c3[n+]2CCCCC3)c1,3,?,17,23*,/,-18,-1
O=C(/C=C/c1ccccc1)NNC(=O)C1CC1,-1,-6,5,2,-3,/,/
NC(N)=N/N=C/c1ccc(OCc2ccc(Cl)cc2)cc1,1,/,111*,21*,3,1,-4
O=C(Cc1cccs1)N1CCN=C1SCc1ccccc1Cl,1,-3,-7,5,/,/,/
CC(=O)C1=C(O)C(=O)N(c2ccc(Br)cc2)C1c1ccc(Cl)cc1 (stereo not drawn),-2,3,4,28*,56,21*,-1
N/C(=N\OC(=O)c1cccc2ccccc12)c1ccc(Br)cc1,4,-3,4,0,-4,/,/
Cc1cc(C)c(C(=O)OCc2csc(CC(=O)Nc3ccccc3C)n2)c(C)c1,4,7,0,20*,-4,1,0
COc1ccccc1NC(=O)C(=O)N/N=C(\C)CC(=O)Nc1ccc(OCc2ccccc2)cc1,4,-2,10,19*,/,24*,-2
COc1ccc(O)c(C(=O)c2cc(SCC(=O)O)c3nc4sc5c(c4c(=O)n3c2)CCCC5)c1,2,27,-4,29*,4,19*,-3
CCN(CC)CCN1C(=O)c2ccccc2NC1c1ccccc1F (stereo not drawn),0,/,0,-2,3,/,/
COc1ccccc1CCC(=O)OCC(=O)c1c(N)n(CC(C)C)c(=O)n(C)c1=O,3,5,1,83*,11,-5,0
SMILES,PP5 primary,CSC inhib,Calb FLC,PP1 inh,ALR H2O2 inh,PP1 inh confirm,PP5 counter
Cc1ccc(S(=O)(=O)n2ccc3c(OCCOCCNCc4ccc(F)cc4)cccc32)cc1,3,59,1,18*,-2,-1,2
CN1CCN(C(=S)c2ccc(Br)cc2)CC1,-1,8,-1,1,/,/,/
CCOC(=O)C1(C)NC(c2ccc(O)cc2)C2C(=O)N(c3ccccc3)C(=O)C21 (stereo not drawn),3,-8,-9,2,-5,/,/
CN(C)c1ccc(/C=N/NC(=O)CCCCCNC(=O)c2ccccc2)cc1,-1,-5,1,-9,/,/,/
C=CCn1c(C)c(/C=C/c2cc[n+](C)cc2)c2ccccc21,-8,15,-10,0,74,/,/
Cc1ccc(SCCC(=O)OC(C)C(=O)Nc2ccccc2)cc1 (stereo not drawn),1,6,6,-2,-4,/,/
O=C(CSc1nnnn1C1CCCCC1)N1CCN(C(=O)c2ccco2)CC1,0,18,-8,0,/,/,/
Oc1ccccc1C1=NCCNC(C(F)(F)C(F)F)=C1,-1,5,-4,-1,65,/,/
C=CCN(CC=C)C(=O)c1ccncc1,-1,6,11,0,/,/,/
CCc1nnc(NC(=O)c2ccc(S(=O)(=O)N3CCCc4ccccc43)cc2)o1,1,-13,-9,35*,0,28*,2
Cc1cc(C)nc(SCC(=O)c2ccc(F)c(C)c2)n1,0,4,-18,43*,19,-3,-4
Brc1ccc(C2=Nn3c(nnc3-c3n[nH]c4c3CCC4)SC2)cc1,4,69,20,22*,-5,2,-2
Cc1ccc(C(=O)N/C(=C\c2ccc(-c3cc(Cl)ccc3Cl)o2)C(=O)NCc2cccnc2)cc1,2,-9,35,18*,-10,16*,3
COc1ccc(N(CC(=O)Nc2ccc(C(N)=O)cc2)S(=O)(=O)c2ccc(C)c([N+](=O)[O-])c2)cc1,2,-17,2,-4,2,/,/
CN(CC(=O)Nc1ccc(N2CCOCC2)cc1)C(=O)c1ccc(O)c(Cl)c1,0,/,-4,-1,32,/,/
CCCCn1c(N)c(N(CCC(C)C)C(=O)C2CC(=O)N(c3ccc(OC)cc3OC)C2)c(=O)[nH]c1=O (stereo not drawn),-1,0,7,-6,/,/,/
CCOC(=O)N1CCC(c2cc(=O)n3[nH]c(C)c(-c4ccc(F)cc4)c3n2)CC1,3,24,-3,19*,42,13,-1
O=S(=O)(c1ccc(Cl)cc1)N1CCN(Cc2ccncc2)CC1,2,14,-1,2,2,/,/
COc1cc(NC(=O)c2cnc(N)s2)cc(C(=O)Nc2cccc(C(F)(F)F)c2)c1,7,50,-5,32*,5,34*,1
Cc1cc(C(=O)Nn2cnnc2)cs1,0,-18,4,-3,7,/,/
